HSD17B inh = inhibitors of human HSD17B10 dehydrogenase | recombinant HSD17B10, NADH fluorescence kinetic | Potency, µM (titrated, usually from 57.1 µM), without a hit: at the top dose activity change, negative = inhibition, most hits filed as inhibitors | 75,000 compounds, 7.6% hits;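 note: the protocol describes HADH2 (HSD17B10) and not the HSD17B4 of the title; potency is the fitted concentration of half-maximal effect; % is set by controls: 0 for no effect and ±100 for the full control effect; nearly all actives have a fitted effect of over 70% in size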
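Enzyme plus compound, 15 min room temperature; substrate mix added (NAD+ 1 mM, beta-hydroxybutyryl-CoA 90 uM final); plates read kinetically for NADH fluorescence. HADH2 was His-tagged, E. coli-derived, 20 nM.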
CRE Fsk mod = alters forskolin-stimulated CRE reporter signaling in CHO cells | CHO CRE-bla reporter (cAMP response element driving beta-lactamase), forskolin EC10, beta-lactamase ratio | Potency, µM (series often up to 38.2 µM), for inactives: at the highest dose activity change, negative = inhibition, hits mostly activators | 71,000 compounds, 2.5% hits; active = well fitted activation curve with a large enough effect in the signal ratio, with a control signal flat, not every such curve was filed as active; inconclusive = small, poorly fitted or top-dose-only effect, or effect the other way, or a change in a side signal; the % refers to the signal ratio; note: potency is the fitted concentration of half-maximal effect; % of control where 0% means no effect
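Cells were plated overnight at 37 °C, exposed to compound titrations plus EC10 NKH 477 for 3 h, then given CCF4 dye for 2 h at room temperature. Blue/green (460/530 nm) ratio was converted to %Activity and AC50 values calculated.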
AID923 = qHTS Assay for Allosteric/Competitive Inhibitors of Caspase-1: Spectroscopic Profiling in AFC Spectral Region; Potency, µM (series often up to 57.5 µM), inactives show at the top dose fluorescence increase, usual class: activators; 75,000 compounds, 1.1% hits; compound fluorescence, AFC spectral region (405/520 nm); note: potency is the fitted concentration of half-maximal effect; 0% is about no effect
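Baseline compound fluorescence (AFC region, 405 nm ex/520 nm em) taken from the intercept of kinetic reads with 50 nM caspase-1 and 5 uM Ac-WEHD-AFC; normalized to an on-plate AFC standard curve; compounds titrated up to 57 uM.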
A350 autofl = compounds fluorescent in Alexa 350 spectral region. 59,000 compounds, 11% hits. AID 590. max dye-equivalent concentration, M. Compound autofluorescence, 340/450 nm, Alexa 350 dye-equivalents; stronger effect = higher value; in the data active = max dye-equivalent concentration above about 10 nM; inconclusive = mostly about 1.1 nM to 9.6 nM
HADH2 inh = HADH2 (human) dehydrogenase inhibition; 73,000 compounds, 3.4% hits; Potency, µM (series often up to 57.1 µM), for inactives: at the highest dose activity change, negative = inhibition, hits mostly inhibitors; Q99714; recombinant HADH2, NADH fluorescence, beta-hydroxybutyryl-CoA; note: potency is the fitted concentration of half-maximal effect; % is set by controls: 0 for no effect and ±100 for the full control effect; nearly all actives have a fitted effect of over 60% in size
Target sequence (Q99714 whole entry, looked up, one chain of several): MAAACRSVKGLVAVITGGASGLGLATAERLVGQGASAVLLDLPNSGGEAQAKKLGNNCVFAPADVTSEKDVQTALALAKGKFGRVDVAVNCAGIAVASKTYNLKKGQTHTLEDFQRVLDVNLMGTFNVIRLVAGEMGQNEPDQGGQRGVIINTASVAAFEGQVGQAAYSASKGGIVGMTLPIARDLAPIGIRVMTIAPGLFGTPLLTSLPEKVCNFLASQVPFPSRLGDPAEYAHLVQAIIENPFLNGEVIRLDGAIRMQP
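Activity measured as NADH fluorescence gain (360/450 nm), taken as the change between first and last reads of a 4-min kinetic run. Conditions: pH 9.0 Tris buffer, 20 nM E. coli-expressed His-tagged enzyme, 1 mM NAD+, 90 uM beta-hydroxybutyryl-CoA; 15-min compound preincubation.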
4MU fluor = compounds fluorescent in 4-MU spectral region | max dye-equivalent concentration, M | 59,000 compounds, 11% hits | compound autofluorescence, 340/450 nm, 4-MU equivalents; stronger effect = higher value; in the data active = max dye-equivalent concentration above about 10 nM; inconclusive = mostly about 1.1 nM to 9.6 nM
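Intrinsic fluorescence at 340/450 nm (ex/em) was read after 15 min at room temperature in pH 8.0, 100 mM Tris. Each compound concentration expressed as 4-MU-equivalent concentration from a six-point 4-MU standard series on each plate.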
Numbers without * were called inactive; [ ] = remark or other dose. The list is not random: actives were taken first. Their share in the collection is about 14%. Unless noted, calls come from the whole dose curve; as a rule, active = well fitted curve in the direction sought with a large enough effect; inconclusive = small, poorly fitted or top-dose-only effect, or another doubt; inactive = no such curve, though single readings can be large; an effect the other way counts as inactive or inconclusive.

How did COc1ccc(O)c(C(=O)c2cnn(C(=O)c3cc(C)oc3C)c2)c1 do in these assays?
HSD17B inh: 19%; CRE Fsk mod: inconclusive; AID923: 0%; A350 autofl: 1.2e-08M*; HADH2 inh: 7%; 4MU fluor: inconclusive

Results for CC1(C)CC(=O)c2cc(C(=O)NCc3ccco3)c(=O)n(-c3ccc(Cl)cc3)c2C1 ?
HSD17B inh: -4%; CRE Fsk mod: 1%; AID923: -1%; A350 autofl: inconclusive; HADH2 inh: 12%; 4MU fluor: inactive

How did CC(C)=CCC/C(C)=C/CO/N=C1/C[C@@H](O)[C@@H](O)[C@@H]2[C@@H]3C(=O)N(C(C)(C)C)C(=O)[C@H]3CC[C@@H]12 do in these assays?
HSD17B inh: -1%[11.4 µM]; AID923: -3%[11.5 µM]; HADH2 inh: 8%[11.4 µM]

What do the screens show for `CCOC(=O)N1CCN(C(=O)CSCC(=O)Nc2nc(-c3ccc4c(c3)OCO4)cs2)CC1`?
HSD17B inh: -10%; CRE Fsk mod: -9%; AID923: 2%; A350 autofl: 1.1e-07M*; HADH2 inh: -1%; 4MU fluor: 1.1e-07M*

How did O=C1c2ccccc2NC(c2ccco2)N1O (configuration not stated) do in these assays?
HSD17B inh: -5%; CRE Fsk mod: -6%; AID923: 0%; HADH2 inh: -15%

What do the screens show for `COc1ccc(NC(=O)c2cnc(C)cn2)c2ncccc12`?
HSD17B inh: -10%; CRE Fsk mod: -8%; AID923: 2%; A350 autofl: inactive; HADH2 inh: inconclusive; 4MU fluor: inactive

Results for CCNC(=O)N1c2ccc(OCC)cc2C(C)=CC1(C)C ?
HSD17B inh: 32µM*; CRE Fsk mod: inconclusive; AID923: 17%; A350 autofl: 2.8e-08M*; HADH2 inh: -22%; 4MU fluor: 2.6e-08M*

What do the screens show for `CC(=O)COc1ccc2c3c(c(=O)oc2c1)CCCC3`?
HSD17B inh: 25µM*; CRE Fsk mod: 16µM*; AID923: 3%; A350 autofl: 4.1e-08M*; HADH2 inh: 269%; 4MU fluor: 3.1e-08M*

Results for Oc1cccc(O)c1O ?
HSD17B inh: -18%; CRE Fsk mod: -11%; AID923: 1%; HADH2 inh: 0.63µM*

How did COc1ccccc1-c1cc(Nc2ccn[nH]2)ncn1 do in these assays?
HSD17B inh: 2%; CRE Fsk mod: inconclusive; AID923: 4%; A350 autofl: 1.7e-08M*; HADH2 inh: 16%; 4MU fluor: 1.5e-08M*

How did CC[C@](C)(CN(C)C)OC(=O)c1ccccc1 do in these assays?
HSD17B inh: 2%[25.6 µM]; CRE Fsk mod: -2%[17.1 µM]; AID923: -1%[25.7 µM]; A350 autofl: inactive; HADH2 inh: 2%[25.6 µM]; 4MU fluor: inactive

What do the screens show for `COC(=O)c1cccc(NC(=O)Cn2cnc3ccccc3c2=O)c1`?
HSD17B inh: 0%; CRE Fsk mod: 0%; AID923: -2%; A350 autofl: inactive; HADH2 inh: 7%; 4MU fluor: inactive

What do the screens show for `CCCCNC(=O)C(c1ccc(OCC(=O)OC)c(C(=O)OC)c1)N(CCC1=CCCCC1)C(=O)CCCCCN1C(=O)NC(c2ccc(-c3ccccc3)cc2)C(C(=O)OCc2ccccc2)=C1C` (configuration not stated)?
HSD17B inh: 7%; CRE Fsk mod: 9%; AID923: 3%; HADH2 inh: 3%

Results for Cc1nc2ccccc2c(=O)n1/N=C/c1ccncc1 ?
HSD17B inh: 0%; CRE Fsk mod: 25%; AID923: 2%; HADH2 inh: -3%

How did CCCn1c(=O)[nH]c2nc(-c3ccc(S(=O)(=O)O)cc3)[nH]c2c1=O do in these assays?
HSD17B inh: 13µM*; CRE Fsk mod: inconclusive; AID923: -1%; HADH2 inh: inconclusive

How did COc1ccccc1NC(=O)CSc1ncnc2c1oc1ccccc12 do in these assays?
HSD17B inh: 12%; CRE Fsk mod: 1µM*; AID923: 1%; A350 autofl: inactive; HADH2 inh: 5%; 4MU fluor: inactive

What do the screens show for `Oc1c(C(c2ccccc2)N2CCc3ccccc3C2)sc2ncnn12` (configuration not stated)?
HSD17B inh: -1%; CRE Fsk mod: inconclusive; AID923: 2%; HADH2 inh: 4%

Screening data (PubChem)
